Assay results as given in PubChem BioAssay (Tox21).
Records with an inconclusive call do not appear. Activity calls are given as the source filed them. Calls follow the shape of the full dose curve.

Legend:
[1] = biological target: Acetylcholinesterase (Homo sapiens) (UniProt P22303); test: Acetylcholinesterase (AChE) small molecule antagonists: colormetric cell-based qHTS assay (AID 1347395); also: nearly all actives have a fitted effect of over 30% in size; also: potency is read from the fitted curve at half-maximal effect
Outline: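 Quantitative HTS in attached SH-SY5Y cells: 30 min compound exposure, then 90 min with acetylthiocholine and DTNB at 37 C; colour from thiocholine reports AChE activity.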

[2] = biological target: Acetylcholinesterase (Homo sapiens) (UniProt P22303); test: Acetylcholinesterase (AChE) small molecule antagonists: enzyme-based qHTS assay (AID 1347397); conditions: Potency: AChE enzyme activity inhibition; outcome: AChE enzyme activity inhibition; also: nearly all actives have a fitted effect of over 55% in size; also: potency is read from the fitted curve at half-maximal effect
Outline: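 Recombinant human AChE, dispensed at 50 mU/mL, was preincubated with Tox21 10K compounds or DMSO vehicle for 30 min at room temperature. DTNB plus acetylthiocholine was then added, and thiocholine was measured colorimetrically after a further 10 min.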

[3] = biological target: Acetylcholinesterase (Homo sapiens) (UniProt P22303); test: Acetylcholinesterase (AChE) small molecule antagonists: fluorescence cell-based qHTS assay (AID 1347398); conditions: Potency: AChE activity; outcome: AChE activity; also: nearly all actives have a fitted effect of over 50% in size; also: potency is read from the fitted curve at half-maximal effect
Outline: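 Human SH-SY5Y cells were plated overnight at 37 C, exposed to compound for 30 min at 37 C, 5% CO2, then given acetylthiocholine plus Thiolite Green for 40 min at room temperature; thiocholine fluorescence (Ex/Em 490/520 nm) reports endogenous AChE activity.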

[4] = biological target: Acetylcholinesterase (Homo sapiens) (UniProt P22303); test: Acetylcholinesterase (AChE) small molecule antagonists: enzyme-based qHTS assay with human liver microsomes (AID 1347399); conditions: Potency: qHTS inhibition; outcome: qHTS inhibition; also: nearly all actives have a fitted effect of over 60% in size
Outline: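 Recombinant human AChE (50 mU/mL in the enzyme mix) and human liver microsomes (0.25 mg/mL final) were preincubated with compound and NADPH (0.25 mg/mL final) for 30 min at 37 C. Acetylthiocholine/DTNB was then added; thiocholine was read colorimetrically after 10 min at room temperature.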

Measured: Potency

Chain of Acetylcholinesterase (Homo sapiens) (P22303 whole entry, looked up): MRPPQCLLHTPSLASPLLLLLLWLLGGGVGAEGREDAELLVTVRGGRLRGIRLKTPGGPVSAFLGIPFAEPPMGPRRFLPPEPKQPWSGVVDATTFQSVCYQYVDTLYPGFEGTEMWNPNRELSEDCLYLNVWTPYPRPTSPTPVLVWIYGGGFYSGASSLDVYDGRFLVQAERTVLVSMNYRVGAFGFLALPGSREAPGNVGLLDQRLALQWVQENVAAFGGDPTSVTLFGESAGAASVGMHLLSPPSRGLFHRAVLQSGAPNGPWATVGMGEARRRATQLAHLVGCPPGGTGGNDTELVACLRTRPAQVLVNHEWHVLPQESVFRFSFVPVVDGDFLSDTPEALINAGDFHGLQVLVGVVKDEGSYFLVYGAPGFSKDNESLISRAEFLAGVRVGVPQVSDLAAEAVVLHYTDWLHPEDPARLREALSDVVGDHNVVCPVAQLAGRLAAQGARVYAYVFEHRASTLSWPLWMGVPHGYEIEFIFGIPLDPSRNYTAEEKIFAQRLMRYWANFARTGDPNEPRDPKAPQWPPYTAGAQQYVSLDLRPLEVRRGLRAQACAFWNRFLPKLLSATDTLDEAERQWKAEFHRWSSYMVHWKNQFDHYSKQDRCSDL

CCc1cccc2c3c([nH]c12)C(CC)(CC(=O)O)OCC3 (stereo not given)
inactive: all assays above

COCCOC(=O)CC#N
inactive: all assays above

O=[N+]([O-])c1c(Cl)cc(Cl)cc1Cl
inactive: all assays above

Nc1cc([N+](=O)[O-])ccc1C(=O)O
inactive: all assays above

CCc1nnc(NS(=O)(=O)c2ccc(N)cc2)s1
inactive: all assays above

Cn1c([N+](=O)[O-])cnc1COC(N)=O
inactive: all assays above

Nc1nc(N)c2nc(CNc3ccc(C(=O)N[C@@H](CCC(=O)O)C(=O)O)cc3)cnc2n1
inactive: all assays above

C=C(C)C(=O)OCCOP(=O)(O)OCCOC(=O)C(=C)C
inactive: all assays above

Cc1ccc(S(=O)(=O)NC2CCCCC2)cc1
inactive: all assays above

O=C(CN1CCNCC1)NC1CCCCC1
inactive: all assays above

CC(=O)NCc1c(I)c(NC(C)=O)c(I)c(C(=O)O)c1I
inactive: all assays above

CCCCCCCCOc1ccc(C(=O)c2ccccc2)c(O)c1
inactive: all assays above

CCC(O)OCCCOC (stereo not given)
inactive: all assays above

CC(C)NNC(=O)c1ccncc1
inactive: all assays above

O=C(NOCC1CC1)c1ccc(F)c(F)c1Nc1ccc(I)cc1Cl
inactive: all assays above

COC(=O)CCS
inactive: all assays above

N#Cc1ccccc1O
inactive: all assays above

Oc1ccc(Sc2ccc(O)cc2)cc1
inactive: all assays above

Cc1ccnc(NS(=O)(=O)c2ccc(N)cc2)n1
inactive: all assays above

CC(O)(P(=O)(O)O)P(=O)(O)O
inactive: all assays above

Oc1ccc(CCNCCCCCCNCCc2ccccc2)cc1O
active: [1] 7.76 µM | [2] 27.5 µM | [3] 13.8 µM
inactive: [4]

CCOC(=O)C1=NN(c2ccccc2)C(=O)C1
inactive: all assays above

Oc1cccc(O)c1
inactive: all assays above

C[C@H]1COc2c(C3(N)CC3)c(F)cc3c(=O)c(C(=O)O)cn1c23
inactive: all assays above

C=CC(=O)OCCCCCCOC(=O)C=C
inactive: all assays above

Cc1ccccc1C(=O)Nc1ccc(C(=O)N2CCCC(O)c3cc(Cl)ccc32)c(C)c1 (stereo not given)
inactive: all assays above

C=C(C)C(=O)OCCCCCCCCCCCCC
inactive: all assays above

CC(O)CN(CCN(CC(C)O)CC(C)O)CC(C)O (stereo not given)
inactive: all assays above

O=CN(CCO)CCO
inactive: all assays above

Cc1c(N(C)C)c(=O)n(-c2ccccc2)n1C
inactive: all assays above

CC1(C)CC(N=C=O)CC(C)(CN=C=O)C1 (stereo not given)
inactive: all assays above

C=C1C(CCl)(CCl)C2(Cl)C(Cl)C(Cl)C1(Cl)C2(Cl)Cl (stereo not given)
inactive: all assays above

CCCCc1ccc(Cl)cc1
inactive: all assays above

CC(Oc1cc(Cl)ccc1Cl)C(=O)O (stereo not given)
inactive: all assays above

Cc1cc2nc(N)sc2cc1C
inactive: all assays above

C(=C/c1ccccc1)/c1ccccc1
inactive: all assays above

CC(=O)c1cc2ccccc2s1
inactive: all assays above

CCCCCCCCCCCCCCCC(=O)OC[C@H](O)[C@H]1OC(=O)C(O)=C1O
inactive: all assays above

O=c1[nH]nc(-c2ccc([N+](=O)[O-])o2)o1
inactive: all assays above

C/C=C(\C)C(=O)OCCc1ccccc1
inactive: all assays above

O=c1c(-c2ccc(O)cc2)coc2cc(O)ccc12
inactive: all assays above

C=Cc1ccc(C)cc1
inactive: all assays above

BrCCOc1ccccc1
inactive: all assays above

CC(C)C(=O)OCCOc1ccccc1
inactive: all assays above

CC(=O)O[C@]1(C(C)=O)CC[C@H]2[C@@H]3C=C(C)C4=CC(=O)CC[C@]4(C)[C@H]3CC[C@@]21C
inactive: all assays above

O=C(O)c1cc(=O)c2c(OCC(O)COc3cccc4oc(C(=O)O)cc(=O)c34)cccc2o1
inactive: all assays above

c1ccc(CCc2ccccc2)cc1
inactive: all assays above

N#Cc1ccccc1C#N
inactive: all assays above

CC1(C)C(=O)N(Cl)C(=O)N1Cl
inactive: all assays above

CC(C)OC(C)C
inactive: all assays above

c1ccc(Sc2ccccc2)cc1
inactive: all assays above

CC[C@H](c1ccc(O)cc1)[C@@H](CC)c1ccc(O)cc1
inactive: all assays above

NC(=O)c1cnccn1
inactive: all assays above

Cc1c(F)cc2c(=O)c(C(=O)O)cn3c2c1CCC3C (stereo not given)
inactive: all assays above

COC(c1ccccc1)(c1ccccc1)[C@H](Oc1nc(C)cc(C)n1)C(=O)O
inactive: all assays above

OC(CCCN1CCCCC1)(c1ccccc1)c1ccccc1
inactive: all assays above

CC(=O)Nc1cccc(O)c1
inactive: all assays above

Cc1cccc(Nc2ccncc2S(=O)(=O)NC(=O)NC(C)C)c1
inactive: all assays above

Cc1ccccc1N=C(N)Nc1ccccc1C
inactive: all assays above

CCCCCCOc1ccc(O)cc1
inactive: all assays above
